Experiments:
Experiment in all cases: DAPPL (digital affinity profiling via proximity ligation, sequencing); 10 mM Tris-HCl pH 7.5, 50 mM NaCl, 1 mM DTT, 4% glycerol, room temperature, 30 min; GST-TFs on glutathione beads, 16-mer random dsDNA library, 0.1% formaldehyde crosslink after washing; high values mean tight binding
FEV = target: T1, FEV (Homo sapiens, UniProt Q99581 1-238); details: protein: recombinant; tags: N-terminal GST; dsDNA, one strand shown
T1 sequence: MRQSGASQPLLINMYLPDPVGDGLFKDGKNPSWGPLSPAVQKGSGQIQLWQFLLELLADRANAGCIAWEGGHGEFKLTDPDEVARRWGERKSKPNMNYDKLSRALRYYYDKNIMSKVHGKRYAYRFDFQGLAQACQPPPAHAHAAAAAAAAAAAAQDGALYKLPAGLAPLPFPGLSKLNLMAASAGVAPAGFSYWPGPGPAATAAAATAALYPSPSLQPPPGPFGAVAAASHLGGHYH
Summary of the method: (§1)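 The binding signal reported is, for every hexamer, its read frequency for a factor over its read frequency for the tag-only sample. Reads came from pools of yeast-expressed, GST-fused human transcription factors on glutathione beads, barcoded with DNA and mixed with that sample, which were incubated with 200 nmole of a random double-stranded 16-mer DNA library in Tris/NaCl/DTT/glycerol buffer at room temperature for 30 min. After washing, the pools were crosslinked with 0.1% formaldehyde, proximity-ligated with BsaI/T4 ligase for 1 h at 37 °C, PCR-amplified and sequenced on an Illumina NextSeq500.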

ETV5 = ETV5 (Homo sapiens, UniProt P41161 1-510); details: protein: recombinant; tags: N-terminal GST; dsDNA, one strand shown
Chain of ETV5 (P41161 whole entry): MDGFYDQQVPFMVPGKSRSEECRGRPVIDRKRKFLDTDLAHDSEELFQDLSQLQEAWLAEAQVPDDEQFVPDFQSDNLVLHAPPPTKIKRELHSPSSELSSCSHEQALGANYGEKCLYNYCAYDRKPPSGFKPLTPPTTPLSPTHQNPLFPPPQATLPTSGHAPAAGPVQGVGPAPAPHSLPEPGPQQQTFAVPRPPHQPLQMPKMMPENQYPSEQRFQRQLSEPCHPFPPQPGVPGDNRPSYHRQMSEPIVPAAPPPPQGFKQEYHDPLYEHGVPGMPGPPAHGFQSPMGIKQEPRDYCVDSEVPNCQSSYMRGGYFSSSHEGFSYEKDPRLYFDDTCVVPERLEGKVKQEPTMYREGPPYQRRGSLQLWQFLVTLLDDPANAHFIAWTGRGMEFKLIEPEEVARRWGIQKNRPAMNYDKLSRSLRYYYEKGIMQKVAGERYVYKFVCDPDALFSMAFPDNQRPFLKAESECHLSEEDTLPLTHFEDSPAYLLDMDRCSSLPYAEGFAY
Summary of the method: as §1

HSF1 = HSF1 (Homo sapiens, UniProt Q00613 1-529); details: protein: recombinant; tags: N-terminal GST; chain copies: 3; dsDNA, one strand shown
Chain of HSF1 (Q00613 whole entry): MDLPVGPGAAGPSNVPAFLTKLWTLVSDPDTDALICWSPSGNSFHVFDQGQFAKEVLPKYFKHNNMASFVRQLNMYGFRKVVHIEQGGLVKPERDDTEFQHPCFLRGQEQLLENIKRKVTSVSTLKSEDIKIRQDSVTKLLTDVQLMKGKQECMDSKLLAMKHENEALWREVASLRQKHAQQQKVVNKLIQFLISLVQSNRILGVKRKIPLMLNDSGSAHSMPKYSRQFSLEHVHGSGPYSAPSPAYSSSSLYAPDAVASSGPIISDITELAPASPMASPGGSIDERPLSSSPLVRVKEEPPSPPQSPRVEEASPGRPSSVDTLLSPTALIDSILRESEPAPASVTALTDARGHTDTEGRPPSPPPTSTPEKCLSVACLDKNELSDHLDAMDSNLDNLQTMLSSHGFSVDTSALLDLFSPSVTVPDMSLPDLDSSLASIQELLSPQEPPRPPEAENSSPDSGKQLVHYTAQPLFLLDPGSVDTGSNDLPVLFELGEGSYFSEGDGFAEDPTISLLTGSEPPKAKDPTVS
Summary of the method: as §1

SPIC = target: T2, SPIC (Homo sapiens, UniProt Q8N5J4 1-248); details: protein: recombinant; tags: N-terminal GST; dsDNA, one strand shown
T2 sequence: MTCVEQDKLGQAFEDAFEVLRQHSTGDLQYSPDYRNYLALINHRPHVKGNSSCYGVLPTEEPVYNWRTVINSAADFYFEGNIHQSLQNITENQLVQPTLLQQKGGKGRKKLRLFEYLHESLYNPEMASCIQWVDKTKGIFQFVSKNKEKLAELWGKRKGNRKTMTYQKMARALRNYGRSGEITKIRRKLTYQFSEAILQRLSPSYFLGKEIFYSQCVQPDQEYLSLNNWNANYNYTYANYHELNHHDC
Summary of the method: as §1

ELF4 = ELF4 (Homo sapiens, UniProt Q99607 1-663); details: protein: recombinant; tags: N-terminal GST; dsDNA, one strand shown
Chain of ELF4 (Q99607 whole entry): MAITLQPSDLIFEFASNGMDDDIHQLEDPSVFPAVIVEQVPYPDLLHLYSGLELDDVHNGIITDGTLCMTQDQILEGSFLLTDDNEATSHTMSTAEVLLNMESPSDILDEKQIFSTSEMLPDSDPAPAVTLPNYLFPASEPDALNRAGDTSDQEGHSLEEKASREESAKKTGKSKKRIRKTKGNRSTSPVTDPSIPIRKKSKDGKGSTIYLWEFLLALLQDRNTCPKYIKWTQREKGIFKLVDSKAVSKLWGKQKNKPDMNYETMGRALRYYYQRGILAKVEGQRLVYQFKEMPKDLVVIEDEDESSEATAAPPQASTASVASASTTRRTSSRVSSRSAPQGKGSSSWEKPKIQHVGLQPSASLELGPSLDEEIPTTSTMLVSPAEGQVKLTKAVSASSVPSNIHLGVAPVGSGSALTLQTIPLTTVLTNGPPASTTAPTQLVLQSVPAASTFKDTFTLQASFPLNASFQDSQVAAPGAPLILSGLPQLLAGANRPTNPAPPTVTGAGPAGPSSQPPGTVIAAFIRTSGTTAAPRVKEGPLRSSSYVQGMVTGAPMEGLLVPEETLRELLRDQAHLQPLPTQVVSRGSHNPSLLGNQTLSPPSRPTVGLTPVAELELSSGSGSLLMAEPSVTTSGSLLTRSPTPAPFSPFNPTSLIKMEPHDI
Summary of the method: as §1

ELK4 = target: T3, ELK4 (Homo sapiens, UniProt P28324-2 1-405); details: protein: recombinant; tags: N-terminal GST; dsDNA, one strand shown
T3 sequence: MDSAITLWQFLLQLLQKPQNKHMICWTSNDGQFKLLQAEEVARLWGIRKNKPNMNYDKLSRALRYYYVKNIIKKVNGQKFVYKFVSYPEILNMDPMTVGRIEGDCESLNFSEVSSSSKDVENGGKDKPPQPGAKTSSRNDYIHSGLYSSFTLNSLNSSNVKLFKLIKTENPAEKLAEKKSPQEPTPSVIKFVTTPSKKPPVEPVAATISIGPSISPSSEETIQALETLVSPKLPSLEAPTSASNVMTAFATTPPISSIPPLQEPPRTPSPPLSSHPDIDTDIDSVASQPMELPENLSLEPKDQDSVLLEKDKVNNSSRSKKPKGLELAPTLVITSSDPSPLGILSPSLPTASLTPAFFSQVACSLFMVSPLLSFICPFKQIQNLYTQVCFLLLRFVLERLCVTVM
Summary of the method: as §1

ETV2 = target: T4, ETV2 (Homo sapiens, UniProt O00321 1-342); details: protein: recombinant; tags: N-terminal GST; dsDNA, one strand shown
T4 sequence: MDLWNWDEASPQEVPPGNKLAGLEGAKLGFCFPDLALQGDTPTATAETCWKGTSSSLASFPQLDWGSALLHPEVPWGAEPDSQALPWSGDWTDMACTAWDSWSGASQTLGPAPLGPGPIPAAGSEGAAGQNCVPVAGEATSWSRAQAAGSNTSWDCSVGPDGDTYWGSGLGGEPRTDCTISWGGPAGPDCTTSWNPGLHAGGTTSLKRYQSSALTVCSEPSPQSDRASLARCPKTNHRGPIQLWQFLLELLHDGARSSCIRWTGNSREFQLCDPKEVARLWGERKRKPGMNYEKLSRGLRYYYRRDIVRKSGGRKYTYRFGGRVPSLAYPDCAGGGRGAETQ
Summary of the method: as §1

ELF3 = target: T5, ELF3 (Homo sapiens, UniProt P78545 1-371); details: protein: recombinant; tags: N-terminal GST; dsDNA, one strand shown
T5 sequence: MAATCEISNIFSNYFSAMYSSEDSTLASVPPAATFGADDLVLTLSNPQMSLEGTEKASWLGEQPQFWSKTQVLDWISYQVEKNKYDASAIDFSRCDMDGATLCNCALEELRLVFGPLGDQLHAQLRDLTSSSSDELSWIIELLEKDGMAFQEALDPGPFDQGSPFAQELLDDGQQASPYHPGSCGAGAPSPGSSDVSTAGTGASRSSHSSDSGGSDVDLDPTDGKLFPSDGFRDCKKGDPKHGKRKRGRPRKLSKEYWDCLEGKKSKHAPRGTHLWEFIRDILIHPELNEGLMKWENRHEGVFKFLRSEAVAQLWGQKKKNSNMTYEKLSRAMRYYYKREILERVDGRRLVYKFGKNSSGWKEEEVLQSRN
Summary of the method: as §1

CRX = CRX (Homo sapiens, UniProt O43186 1-299); details: protein: recombinant; tags: N-terminal GST; dsDNA, one strand shown
Chain of CRX (O43186 whole entry): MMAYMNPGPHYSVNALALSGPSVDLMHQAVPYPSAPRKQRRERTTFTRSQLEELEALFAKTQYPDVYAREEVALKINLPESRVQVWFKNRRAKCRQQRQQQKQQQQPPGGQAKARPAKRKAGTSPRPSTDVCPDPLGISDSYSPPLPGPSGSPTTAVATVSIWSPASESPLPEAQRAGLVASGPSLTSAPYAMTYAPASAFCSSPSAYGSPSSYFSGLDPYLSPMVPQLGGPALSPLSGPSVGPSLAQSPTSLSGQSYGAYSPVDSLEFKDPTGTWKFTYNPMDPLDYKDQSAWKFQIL
Summary of the method: as §1

ETV1 = ETV1 (Homo sapiens, UniProt P50549 1-477); details: protein: recombinant; tags: N-terminal GST; dsDNA, one strand shown
Chain of ETV1 (P50549 whole entry): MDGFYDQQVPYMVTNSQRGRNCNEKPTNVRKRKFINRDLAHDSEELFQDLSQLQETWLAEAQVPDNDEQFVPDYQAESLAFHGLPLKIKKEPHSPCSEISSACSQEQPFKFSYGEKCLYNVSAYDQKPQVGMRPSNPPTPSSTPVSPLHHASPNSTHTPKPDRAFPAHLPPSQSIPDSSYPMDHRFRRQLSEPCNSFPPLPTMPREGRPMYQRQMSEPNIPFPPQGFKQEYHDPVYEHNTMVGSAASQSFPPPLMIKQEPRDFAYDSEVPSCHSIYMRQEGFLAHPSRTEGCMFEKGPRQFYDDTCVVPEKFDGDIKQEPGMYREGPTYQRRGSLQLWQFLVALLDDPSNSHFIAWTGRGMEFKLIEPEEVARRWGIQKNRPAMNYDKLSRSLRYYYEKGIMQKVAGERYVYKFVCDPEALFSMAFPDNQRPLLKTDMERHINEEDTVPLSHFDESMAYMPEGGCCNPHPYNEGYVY
Summary of the method: as §1

ERF = target: T6, ERF (Homo sapiens, UniProt P50548 1-548); details: protein: recombinant; tags: N-terminal GST; dsDNA, one strand shown
T6 sequence: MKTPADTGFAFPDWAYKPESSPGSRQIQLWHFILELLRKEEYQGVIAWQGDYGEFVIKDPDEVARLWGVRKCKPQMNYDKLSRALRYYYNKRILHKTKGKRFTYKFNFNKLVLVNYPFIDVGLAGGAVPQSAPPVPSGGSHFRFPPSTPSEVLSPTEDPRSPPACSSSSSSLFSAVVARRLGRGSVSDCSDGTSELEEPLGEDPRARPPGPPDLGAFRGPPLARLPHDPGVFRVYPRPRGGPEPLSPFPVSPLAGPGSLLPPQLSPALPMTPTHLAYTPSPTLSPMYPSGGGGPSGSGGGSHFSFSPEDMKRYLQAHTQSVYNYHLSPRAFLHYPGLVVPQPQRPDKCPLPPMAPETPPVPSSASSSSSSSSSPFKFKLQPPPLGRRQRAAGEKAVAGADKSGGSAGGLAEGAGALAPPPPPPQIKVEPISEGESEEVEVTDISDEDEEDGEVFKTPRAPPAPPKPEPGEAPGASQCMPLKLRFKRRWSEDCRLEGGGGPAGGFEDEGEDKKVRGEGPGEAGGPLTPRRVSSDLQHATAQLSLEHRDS
Summary of the method: as §1

ETV3L = target: T7, ETV3L (Homo sapiens, UniProt Q6ZN32 1-361); details: protein: recombinant; tags: N-terminal GST; dsDNA, one strand shown
T7 sequence: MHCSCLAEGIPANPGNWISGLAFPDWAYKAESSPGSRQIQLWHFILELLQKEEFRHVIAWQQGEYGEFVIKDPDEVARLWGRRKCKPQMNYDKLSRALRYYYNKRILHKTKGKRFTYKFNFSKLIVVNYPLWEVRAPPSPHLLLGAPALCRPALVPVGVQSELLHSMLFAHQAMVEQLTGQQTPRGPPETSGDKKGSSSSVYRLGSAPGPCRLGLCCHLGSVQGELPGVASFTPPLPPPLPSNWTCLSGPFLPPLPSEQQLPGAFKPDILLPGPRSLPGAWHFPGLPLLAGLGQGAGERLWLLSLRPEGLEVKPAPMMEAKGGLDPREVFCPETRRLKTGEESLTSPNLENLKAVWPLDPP
Summary of the method: as §1

ETS2 = target: T8, ETS2 (Homo sapiens, UniProt P15036 1-469); details: protein: recombinant; tags: N-terminal GST; dsDNA, one strand shown
T8 sequence: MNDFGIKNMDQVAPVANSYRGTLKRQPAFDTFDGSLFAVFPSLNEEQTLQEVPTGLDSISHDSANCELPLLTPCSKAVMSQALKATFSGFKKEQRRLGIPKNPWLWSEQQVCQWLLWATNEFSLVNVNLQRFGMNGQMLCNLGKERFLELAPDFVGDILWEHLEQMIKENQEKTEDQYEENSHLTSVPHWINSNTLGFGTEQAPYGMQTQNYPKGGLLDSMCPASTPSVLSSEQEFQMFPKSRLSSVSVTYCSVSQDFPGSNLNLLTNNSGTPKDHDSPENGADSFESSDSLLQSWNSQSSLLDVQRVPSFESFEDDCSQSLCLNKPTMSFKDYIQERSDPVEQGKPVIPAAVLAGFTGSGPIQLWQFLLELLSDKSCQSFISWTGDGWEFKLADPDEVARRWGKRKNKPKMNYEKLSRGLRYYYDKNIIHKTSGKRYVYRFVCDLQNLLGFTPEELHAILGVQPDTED
Summary of the method: as §1

SPDEF = target: T9, SPDEF (Homo sapiens, UniProt O95238 1-335); details: protein: recombinant; tags: N-terminal GST; dsDNA, one strand shown
T9 sequence: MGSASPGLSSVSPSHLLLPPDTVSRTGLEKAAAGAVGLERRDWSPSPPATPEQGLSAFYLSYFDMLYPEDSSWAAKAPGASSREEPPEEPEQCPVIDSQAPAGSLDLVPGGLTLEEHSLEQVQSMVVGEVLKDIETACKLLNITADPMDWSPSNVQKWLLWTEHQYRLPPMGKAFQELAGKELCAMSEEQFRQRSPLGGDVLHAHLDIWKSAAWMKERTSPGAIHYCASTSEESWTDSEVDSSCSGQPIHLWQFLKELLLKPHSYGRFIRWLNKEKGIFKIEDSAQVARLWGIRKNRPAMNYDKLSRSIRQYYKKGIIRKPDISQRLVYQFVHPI
Summary of the method: as §1

ETV7 = target: T10, ETV7 (Homo sapiens, UniProt Q9Y603 1-341); details: protein: recombinant; tags: N-terminal GST; dsDNA, one strand shown
T10 sequence: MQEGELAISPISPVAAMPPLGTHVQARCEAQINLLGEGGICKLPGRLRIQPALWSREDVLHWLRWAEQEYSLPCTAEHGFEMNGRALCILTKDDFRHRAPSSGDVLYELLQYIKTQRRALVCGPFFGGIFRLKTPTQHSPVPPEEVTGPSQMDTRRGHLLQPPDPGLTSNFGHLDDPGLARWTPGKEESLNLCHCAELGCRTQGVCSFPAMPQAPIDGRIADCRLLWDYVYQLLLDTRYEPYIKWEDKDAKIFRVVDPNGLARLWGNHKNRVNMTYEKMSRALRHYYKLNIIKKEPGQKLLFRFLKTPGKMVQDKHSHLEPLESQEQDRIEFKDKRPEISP
Summary of the method: as §1

ELF5 = target: T11, ELF5 (Homo sapiens, UniProt Q9UKW6-2 1-255); details: protein: recombinant; tags: N-terminal GST; dsDNA, one strand shown
T11 sequence: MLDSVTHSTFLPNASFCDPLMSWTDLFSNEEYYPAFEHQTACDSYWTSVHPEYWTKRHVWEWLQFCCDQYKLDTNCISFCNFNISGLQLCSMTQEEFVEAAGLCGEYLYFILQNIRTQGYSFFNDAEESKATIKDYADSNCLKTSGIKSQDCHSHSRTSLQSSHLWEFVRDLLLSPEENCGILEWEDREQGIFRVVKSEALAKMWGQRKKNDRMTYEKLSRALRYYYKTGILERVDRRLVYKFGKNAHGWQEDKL
Summary of the method: as §1

ETV3 = target: T12, ETV3 (Homo sapiens, UniProt P41162-2 1-143); details: protein: recombinant; tags: N-terminal GST; dsDNA, one strand shown
T12 sequence: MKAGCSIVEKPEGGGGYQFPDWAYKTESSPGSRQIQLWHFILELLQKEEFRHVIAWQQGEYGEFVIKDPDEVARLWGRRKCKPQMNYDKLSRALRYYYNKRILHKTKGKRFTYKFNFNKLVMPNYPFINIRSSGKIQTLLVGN
Summary of the method: as §1

ETV6 = ETV6 (Homo sapiens, UniProt P41212 1-452); details: protein: recombinant; tags: N-terminal GST; dsDNA, one strand shown
Chain of ETV6 (P41212 whole entry): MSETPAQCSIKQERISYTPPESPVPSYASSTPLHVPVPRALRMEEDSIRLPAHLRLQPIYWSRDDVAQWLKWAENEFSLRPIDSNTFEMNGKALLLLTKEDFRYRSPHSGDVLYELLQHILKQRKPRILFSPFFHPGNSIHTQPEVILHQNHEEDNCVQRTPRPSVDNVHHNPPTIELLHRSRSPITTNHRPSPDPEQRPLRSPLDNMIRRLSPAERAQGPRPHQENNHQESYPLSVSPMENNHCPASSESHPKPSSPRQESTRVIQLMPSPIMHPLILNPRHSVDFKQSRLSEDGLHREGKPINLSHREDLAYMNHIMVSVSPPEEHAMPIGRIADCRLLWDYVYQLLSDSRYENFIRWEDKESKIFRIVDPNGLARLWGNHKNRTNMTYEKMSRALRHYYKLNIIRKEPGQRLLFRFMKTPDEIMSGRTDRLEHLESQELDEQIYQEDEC
Summary of the method: as §1

Sequence: AAGCCT
- binding signal (FEV): 1.2 fold enrichment (6-mer frequency, TF over GST control)
- binding signal (ETV5): 1.21 fold enrichment (6-mer frequency, TF over GST control)
- binding signal (HSF1): 1.5 fold enrichment (6-mer frequency, TF over GST control)
- binding signal (SPIC): 1.26 fold enrichment (6-mer frequency, TF over GST control)
- binding signal (ELF4): 1.24 fold enrichment (6-mer frequency, TF over GST control)
- binding signal (ELK4): 1.14 fold enrichment (6-mer frequency, TF over GST control)
- binding signal (ETV2): 1.19 fold enrichment (6-mer frequency, TF over GST control)
- binding signal (ELF3): 1.18 fold enrichment (6-mer frequency, TF over GST control)
- binding signal (CRX): 1.97 fold enrichment (6-mer frequency, TF over GST control)
- binding signal (ETV1): 1.18 fold enrichment (6-mer frequency, TF over GST control)
- binding signal (ERF): 1.17 fold enrichment (6-mer frequency, TF over GST control)
- binding signal (ETV3L): 1.23 fold enrichment (6-mer frequency, TF over GST control)
- binding signal (ETS2): 1.22 fold enrichment (6-mer frequency, TF over GST control)
- binding signal (SPDEF): 1.02 fold enrichment (6-mer frequency, TF over GST control)
- binding signal (ETV7): 1.3 fold enrichment (6-mer frequency, TF over GST control)
- binding signal (ELF5): 1.2 fold enrichment (6-mer frequency, TF over GST control)
- binding signal (ETV3): 1.3 fold enrichment (6-mer frequency, TF over GST control)
- binding signal (ETV6): 1.23 fold enrichment (6-mer frequency, TF over GST control)
